Assay results from PubChem BioAssay.
A number with no mark means an inactive call.

Assay: cell viability in Huh7 cells, primary screen, cytotoxicity control for HCV replication inhibitor project, CellTiter-Glo luminescence, basal, 48 h (AID 1143);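 note: Huh7 hepatoma cells carrying a hepatitis C replication reporter with no stimulus; test concentration not given here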
Settings: Huh7 HCV replicon, higher = more signal, called active from +8 up or from −8 down

Going from COCCOC(=O)N1C(=O)[C@@]2(c3cc(C#Cc4ccc(OC)cc4)ccc31)[C@H](c1ccc(OCCO)cc1)N1[C@H](c3ccccc3)[C@H](c3ccccc3)OC(=O)[C@H]1[C@@H]2C(=O)N1CCN(c2ncccn2)CC1 to C=CCNC(=O)[C@@H]1[C@H]2C(=O)O[C@H](c3ccccc3)[C@H](c3ccccc3)N2[C@H](c2ccc(O)cc2)[C@@]12C(=O)N(C(=O)OCCOC)c1ccc(C#CCNC(N)=O)cc12, the z-score falls from -0.438 to -2.23.

Compared with C[N+](C)(C)CCCCCCNC(=O)[C@@H]1C[C@@H]2C(=O)N[C@@H](Cc3ccccc3)C(=O)N2[C@@H]1c1cccc(OCCO)c1, COCCCNC(=O)[C@@]1(C)c2ccccc2C(=O)N(C(C)C)[C@H]1c1ccc(CO)cc1 is higher in z-score: -0.428 for the first, 0.169 for the second.

Compared with CCOC(=O)C1=C[C@@H](C(C)(C)C)N(S(=O)(=O)c2ccc(C)cc2)[C@H]1c1ccc(F)cc1, CC(C)N1C(=O)C[C@@](C(=O)NCC(F)(F)F)(c2ccc([N+](=O)[O-])cc2)[C@H]1c1ccc(CO)cc1 is lower in z-score: -3.79 for the first, -4.06 for the second.

Going from COC(=O)c1c(CC[C@@H](CO)NC(=O)NCCn2cc(C3(O)CCCC3)nn2)oc(C(C)=O)c1C(=O)OC to C=C(/C(=C/C[C@H](OC(C)=O)c1ccccc1OCCO)c1cnc2ccccc2c1)C(C)C, the z-score falls from -0.177 to -1.61.

Compared with NC(=O)N1C(=O)C2C(C1=O)C1C=C(c3ccc(CO)cc3)C2C(c2cccs2)N1Cc1cccc(OC(F)(F)F)c1 (stereo not given), NC(=O)[C@@H]1[C@H]2C(=O)O[C@H](c3ccccc3)[C@H](c3ccccc3)N2[C@H](c2ccc(O)cc2)[C@@]12C(=O)Nc1ccccc12 is lower in z-score: -3.63 for the first, -4.14 for the second.
